Assay results taken from PubChem BioAssay (EPA / NIEHS).
Values joined by “and” are separate entries in the source; they are usually repeats but may differ in a detail not shown here. Equal values may be shown once. Where a structure was tested more than once in an assay, its records may differ in their call. Active and inactive are the calls of the source. The calls were made as follows: active = hit-call score of the fitted dose curve at least 0.9, where 1 is the maximum; inactive = score below 0.9.

What was measured:
[1] = read-out: Monocyte Chemoattractant Protein-1 (MCP1), CCL2 (gene 6347); test: BSK_LPS_MCP1: BioMAP Diversity Plus: LPS Assay for Monocyte Chemoattractant Protein-1 (MCP1) Biomarker Activity (AID 2283081); conditions: primary human HUVEC with PBMC; actives raise or lower the signal;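 as to AC50: co-culture stimulated with LPS; secreted MCP-1 protein quantified by ELISA in culture supernatant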
In short: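 Secreted MCP-1 read by ELISA at 24 h post-dosing in an LPS-activated co-culture of endothelial cells with peripheral blood mononuclear cells. Fits run in both directions, DMSO as baseline; parallel SRB staining tracks overt cytotoxicity.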

[2] = BSK_LPS_PGE2: BioMAP Diversity Plus: LPS Assay for Prostaglandin E2 (PGE2) Biomarker Activity (AID 2283082); conditions: primary human HUVEC with PBMC; actives raise or lower the signal
In short: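 Primary human endothelial cells and blood mononuclear cells, co-cultured with LPS, receive test chemical; PGE2 ELISA follows at 24 h, with SRB-stained parallel cultures flagging cytotoxicity.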

[3] = read-out: Tissue Factor, F3 (gene 2152); test: BSK_LPS_TissueFactor: BioMAP Diversity Plus: LPS Assay for Tissue Factor Biomarker Activity (AID 2283084); conditions: primary human HUVEC with PBMC; actives raise or lower the signal
In short: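 Compound was added to an endothelial cell/PBMC co-culture, and after 24 h tissue factor (CD142) was read by ELISA. Gain or loss of signal was fitted against a DMSO baseline, and parallel SRB staining (560 nm) tracked overt cytotoxicity.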

[4] = read-out: Tumor necrosis factor (Homo sapiens) (UniProt P01375); test: BSK_LPS_TNFa: BioMAP Diversity Plus: LPS Assay for Tumour Necrosis Factor alpha (TNFa) Biomarker Activity (AID 2283085); conditions: primary human HUVEC with PBMC; actives raise or lower the signal;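 as to AC50: TNFa protein level quantified by ELISA in the co-culture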
In short: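 ELISA-based TNFa endpoint in a human endothelial–PBMC co-culture sampled 24 h post-exposure. Curves were fitted in both directions using DMSO as baseline of activity.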

[5] = read-out: Vascular cell adhesion molecule 1 (VCAM1), VCAM1 (gene 7412); test: BSK_LPS_VCAM1: BioMAP Diversity Plus: LPS Assay for Vascular cell adhesion molecule 1 (VCAM1) Biomarker Activity (AID 2283086); conditions: primary human HUVEC with PBMC; actives raise or lower the signal
In short: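 Measured by ELISA: VCAM-1 in LPS-activated HUVEC/PBMC co-cultures 24 h after treatment. Values reflect bidirectional fitting with DMSO as baseline.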

CD40, CD40 (gene 958) = test: BSK_SAg_CD40: BioMAP Diversity Plus: SAg Assay for CD40 Biomarker Activity (AID 2283088); conditions: primary human HUVEC with PBMC; actives raise or lower the signal
In short: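 CD40 is measured by fluorescence ELISA in an endothelial/PBMC primary human co-culture at 24 h post-dose. Fitting is bidirectional, DMSO baseline. Parallel SRB staining (560 nm) flags cytotoxicity.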

CD69, CD69 (gene 969) = test: BSK_SAg_CD69: BioMAP Diversity Plus: SAg Assay for CD69 Biomarker Activity (AID 2283089); conditions: primary human HUVEC with PBMC; actives raise or lower the signal;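 as to AC50: cell surface CD69 protein quantified by ELISA with fluorescence detection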
In short: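 HUVEC co-cultured with PBMC were dosed with chemical, and CD69 was measured by ELISA with fluorescence read-out 24 h later. Bidirectional curve fitting used DMSO as negative control and activity baseline.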

[6] = read-out: Monocyte Chemoattractant Protein-1 (MCP1), CCL2 (gene 6347); test: BSK_SAg_MCP1: BioMAP Diversity Plus: SAg Assay for Monocyte Chemoattractant Protein-1 (MCP1) Biomarker Activity (AID 2283090); conditions: primary human HUVEC with PBMC; actives raise or lower the signal
In short: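 Values derive from bidirectional fitting of ELISA-measured MCP1 against DMSO controls. Readings were taken 24 h after dosing human vascular endothelial cells co-cultured with peripheral blood mononuclear cells under superantigen stimulation.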

[7] = read-out: E-selectin (Homo sapiens) (UniProt P16581); test: BSK_SAg_Eselectin: BioMAP Diversity Plus: SAg Assay for Eselectin Biomarker Activity (AID 2283091); conditions: primary human HUVEC with PBMC; actives raise or lower the signal
In short: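 Cell-surface E-selectin is read by ELISA at 24 h in the SAg co-culture of HUVEC and PBMC. Curves are fitted in both directions relative to DMSO. Parallel SRB total-protein staining tracks overt toxicity.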

[8] = read-out: Monokine induced gamma interferon (MIG), CXCL9 (gene 4283); test: BSK_SAg_MIG: BioMAP Diversity Plus: SAg Assay for Monokine induced gamma interferon (MIG) Biomarker Activity (AID 2283092); conditions: primary human HUVEC with PBMC; actives raise or lower the signal
In short: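 HUVEC plus human PBMC co-culture, chemicals dosed and MIG (CXCL9) quantified by ELISA at 24 h. Bidirectional curve fitting against DMSO as negative control and baseline, so both gain and loss of signal count as activity.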

[9] = BSK_SAg_PBMCCytotoxicity: PBMC Cytotoxicity Assessment in the BioMAP Diversity Plus: SAg Assay (AID 2283093); conditions: primary human HUVEC with PBMC;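 also: fitted both ways against DMSO so a hit may be loss or gain of signal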;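 as to AC50: PBMC superantigen activated with SEB plus TSST-1 one hour after compound addition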
In short: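 PBMC viability by Alamar Blue reduction, fluorescence read at 546/580 nm after 6 h dye exposure. Cells were dosed 1 h before SEB plus TSST-1 activation (20 ng/mL final each), then held 90 h; endothelial/PBMC human co-culture.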

[10] = BSK_SAg_Proliferation: Cell Proliferation Assessment in the BioMAP Diversity Plus: SAg Assay (AID 2283095); conditions: primary human HUVEC with PBMC;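 also: relative cell number as total protein by SRB absorbance in sub-confluent culture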
In short: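 A human primary co-culture of umbilical vein endothelium and blood mononuclear cells receives compound; relative cell number is quantified at 96 h by SRB staining and 560 nm absorbance, with DMSO-referenced bidirectional curve fitting.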

[11] = BSK_SAg_SRB: Viability Assessment in the BioMAP Diversity Plus: SAg Assay (AID 2283096); conditions: primary human HUVEC with PBMC;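 also: cells read one day after compound addition; hits may be either gain or loss of signal compared with DMSO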
In short: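 Compounds were added to a human vascular co-culture of umbilical vein endothelium and PBMC. After 24 h, parallel cultures were fixed with 10% TCA, stained with 0.1% sulforhodamine B and read at 560 nm. Gain or loss of signal was fitted relative to DMSO.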

CD38, CD38 (gene 952) = test: BSK_SAg_CD38: BioMAP Diversity Plus: SAg Assay for CD38 Biomarker Activity (AID 2283087); conditions: primary human HUVEC with PBMC; actives raise or lower the signal
In short: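 Measures CD38 on a human endothelial/PBMC co-culture driven by SEB and TSST-1, 24 h after compound exposure, using ELISA with fluorescence detection; DMSO defines baseline for bidirectional curve fitting.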

[12] = read-out: Interleukin-8 (IL8), CXCL8 (gene 3576); test: BSK_SAg_IL8: BioMAP Diversity Plus: SAg Assay for Interleukin-8 (IL8) Biomarker Activity (AID 2283094); conditions: primary human HUVEC with PBMC; actives raise or lower the signal
In short: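 Primary human endothelial cells with PBMC, exposed 24 h; IL-8 determined by ELISA, analysed bidirectionally relative to DMSO.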

[13] = read-out: Macrophage colony-stimulating factor (MCSF), CSF1 (gene 1435); test: BSK_LPS_MCSF: BioMAP Diversity Plus: LPS Assay for Macrophage colony-stimulating factor (MCSF) Biomarker Activity (AID 2283083); conditions: primary human HUVEC with PBMC; actives raise or lower the signal
In short: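 Bidirectional fitting against DMSO was applied to M-CSF levels read by ELISA at 24 h post-dose. The system pairs human umbilical vein endothelium with peripheral blood mononuclear cells; parallel SRB staining tracked cytotoxicity.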

Measured: AC50

Tumor necrosis factor (Homo sapiens), sequence (P01375 whole entry, looked up): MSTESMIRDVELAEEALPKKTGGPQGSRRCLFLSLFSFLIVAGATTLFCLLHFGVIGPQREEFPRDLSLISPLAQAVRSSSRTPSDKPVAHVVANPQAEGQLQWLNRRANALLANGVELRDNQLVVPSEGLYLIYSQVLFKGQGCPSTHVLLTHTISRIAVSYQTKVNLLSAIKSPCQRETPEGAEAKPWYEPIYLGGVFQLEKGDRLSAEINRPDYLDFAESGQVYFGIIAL
E-selectin (Homo sapiens), sequence (P16581 whole entry, looked up): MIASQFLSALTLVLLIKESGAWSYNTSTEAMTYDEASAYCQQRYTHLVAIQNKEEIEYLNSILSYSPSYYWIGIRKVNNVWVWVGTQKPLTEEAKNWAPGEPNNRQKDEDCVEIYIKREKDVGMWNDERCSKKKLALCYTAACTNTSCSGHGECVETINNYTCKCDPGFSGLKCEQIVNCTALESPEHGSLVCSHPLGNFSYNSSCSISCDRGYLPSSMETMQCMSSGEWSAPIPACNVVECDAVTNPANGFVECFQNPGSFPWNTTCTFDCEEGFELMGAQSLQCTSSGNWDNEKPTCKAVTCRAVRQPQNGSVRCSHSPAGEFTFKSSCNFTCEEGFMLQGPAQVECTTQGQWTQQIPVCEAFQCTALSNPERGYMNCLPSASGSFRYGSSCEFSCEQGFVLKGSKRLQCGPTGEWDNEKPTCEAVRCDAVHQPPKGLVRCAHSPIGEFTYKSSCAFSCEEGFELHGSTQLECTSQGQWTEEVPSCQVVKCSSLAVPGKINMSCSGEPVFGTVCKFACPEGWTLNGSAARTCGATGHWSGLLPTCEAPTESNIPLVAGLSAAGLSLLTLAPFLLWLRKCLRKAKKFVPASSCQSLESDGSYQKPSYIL

Cn1c(=O)c2[nH]cnc2n(C)c1=O
not listed: CD38, CD38 (gene 952) | [12] | [13]
inactive: all other assays above

S=P(N1CC1)(N1CC1)N1CC1
not listed: [10] | [12] | [13]
inactive: all other assays above

COc1cc2c(c(OC)c1OC)-c1ccc(OC)c(=O)cc1[C@@H](NC(C)=O)CC2
active: [4] 2.39 µM | [5] 0.431 µM | CD40, CD40 (gene 958) 0.218 µM | CD69, CD69 (gene 969) 0.505 µM | [11] 0.204 µM
not listed: [10] | CD38, CD38 (gene 952) | [13]
inactive: all other assays above

O=c1[nH]cnc2c1ncn2[C@H]1CC[C@@H](CO)O1
not listed: CD38, CD38 (gene 952) | [12] | [13]
inactive: all other assays above

OC[C@H]1O[C@@](CO)(O[C@H]2O[C@H](CO)[C@@H](O)[C@H](O)[C@H]2O)[C@@H](O)[C@@H]1O
not listed: CD38, CD38 (gene 952) | [12] | [13]
inactive: all other assays above

O=C(NO)C1(NS(=O)(=O)c2ccc(Oc3ccc(F)cc3)cc2)CCOCC1
active: [4] 3.97 µM
not listed: [1] | [10]
inactive: all other assays above

Cc1nc(-c2ccccn2)ncc1C(=O)Nn1cc(C)c2cc(F)ccc21
active: [10] 20 µM
not listed: CD38, CD38 (gene 952) | [12] | [13]
inactive: all other assays above

C=CN1CCCC1=O
not listed: [1] | [12]
inactive: all other assays above

CCCCCCCCN(C)C
not listed: [1]
inactive: all other assays above

Cn1cc[nH]c1=S
not listed: [10] | [12] | [13]
inactive: all other assays above

CCCCCCCCCCCCCCO
inactive: [2] | [4]
active: [1] 31.2 µM | [3] 33.3 µM | [5] 29.6 µM | CD40, CD40 (gene 958) 34.1 µM | CD69, CD69 (gene 969) 30.6 µM | [6] 34.2 µM | [7] 36.3 µM | [8] 39.4 µM | [9] 30.3 µM | [10] 27.7 µM | [11] 32.4 µM

CCn1nc(C)c2c1C(=O)NCC(c1ccc(O)cc1)=N2
active: [4] 0.78 µM | CD40, CD40 (gene 958) 20 µM | [6] 4.49 µM | [7] 0.435 µM | [10] 20 µM
not listed: CD38, CD38 (gene 952) | [13]
inactive: all other assays above

O=C(O)c1ccc2c(c1)nc(C(=O)NC1CCN(C3CC3)CC1)n2Cc1cc(-c2ccc(Cl)s2)on1
not listed: CD38, CD38 (gene 952) | [13]
inactive: all other assays above

OCCOCCOCCO
not listed: [1] | CD38, CD38 (gene 952)
inactive: all other assays above

OC(Cn1cncn1)(Cn1cncn1)c1ccc(F)cc1F
not listed: [10] | CD38, CD38 (gene 952) | [13]
inactive: all other assays above

CCCCCCCC/C=C\CCCCCCCC(=O)OC[C@@H](O)[C@H]1OC[C@H](O)[C@H]1O
not listed: [1] | [10] | CD38, CD38 (gene 952)
inactive: all other assays above

OC(O)(C(F)C(O)(O)C(F)(F)F)C(F)(F)F
active: [3] 0.308 µM | [4] 4 µM and 13.3 µM | CD38, CD38 (gene 952) 16.6 µM and 18.1 µM
inactive: [2] | [13] | [3] | [5] | CD40, CD40 (gene 958) | CD69, CD69 (gene 969) | [6] | [7] | [8] | [9] | [11]

c1ccc2ncccc2c1
not listed: [1] | [10]
inactive: all other assays above
